High-throughput results (PubChem BioAssay)
PAFAH2 FP inh: PAFAH2 enzyme inhibitors, primary screen, biochemical, fluorescence polarization, human | recombinant PAFAH2, FP-rhodamine activity probe | 0.99% of 340,000 active | inhibition, % at 3.39 µM | Platelet-activating factor acetylhydrolase 2, cytoplasmic (Homo sapiens), Q99487;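 active = inhibition above the mean over all tested compounds plus 3 SD, cut at about 30% in these data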;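 note: inhibitors block probe labeling of enzyme so polarization drops; 0% = enzyme with DMSO and 100% = wells lacking PAFAH2 protein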
PAFAH1B3 FP inh: PAFAH1B3 enzyme inhibitors, primary screen, biochemical, fluorescence polarization, human; Platelet-activating factor acetylhydrolase IB subunit alpha1 (Homo sapiens), Q15102; recombinant PAFAH1B3, FP-rhodamine probe; inhibition, % at 3.39 µM; 0.28% of 340,000 active; AID 492972, 2010;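 active = inhibition above the screen-wide average of all tested compounds plus 3 SD, cut at about 25% in these data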;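 note: 0% = enzyme with DMSO only and 100% = wells lacking PAFAH1B3 protein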
Target sequence (Q15102 whole entry, looked up): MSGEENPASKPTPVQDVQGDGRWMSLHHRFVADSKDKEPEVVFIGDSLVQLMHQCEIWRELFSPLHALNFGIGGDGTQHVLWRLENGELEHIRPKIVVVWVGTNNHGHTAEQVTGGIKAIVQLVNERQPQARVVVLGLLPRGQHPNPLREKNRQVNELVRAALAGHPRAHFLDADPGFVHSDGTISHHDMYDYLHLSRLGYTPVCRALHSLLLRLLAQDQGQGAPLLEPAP
Fam108B counter: mouse Fam108B serine hydrolase inhibitors, primary screen, counter-screen for RBBP9 inhibitor project, biochemical, fluorescence polarization; inhibition, % at 9.51 µM; 0.33% of 300,000 active; recombinant Fam108B, FP-Rh probe fluorescence polarization; AID 1947, 2009;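 active = inhibition above the screen mean inhibition plus 3 SD, computed separately per campaign, cut at about 18% in these data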;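 note: inhibitors lower polarization as less probe binds the enzyme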
PME-1 inh: PME-1 inhibitors via competitive probe labeling, primary screen, biochemical, fluorescence polarization, FP-Rh probe, HTS; Protein phosphatase methylesterase 1 (Homo sapiens), Q9Y570; recombinant PME-1; inhibition, % at 5.9 µM; 0.53% of 320,000 active; AID 2130, 2009;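 active = inhibition above the campaign mean of all compounds plus 3 SD, cut at about 26% in these data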;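 note: competitive labeling of PME-1 active site by serine hydrolase directed probe; 0% = PME-1 with DMSO and 100% = wells lacking PME-1 enzyme; inhibitors block probe labeling so polarization falls and inhibition rises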
PAFAH1B2 FP inh: PAFAH1B2 enzyme inhibitors, primary screen, biochemical, fluorescence polarization, human; inhibition, % at 3.39 µM; Platelet-activating factor acetylhydrolase IB subunit alpha2 (Homo sapiens), P68402; AID 492953, 2010; recombinant PAFAH1B2, FP-rhodamine activity probe; 1.2% of 340,000 active;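 active = inhibition above the mean of all tested compounds plus 3 SD, cut at about 24% in these data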;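 note: 0% = enzyme with DMSO and 100% = wells lacking PAFAH1B2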
Target sequence (P68402 whole entry, looked up): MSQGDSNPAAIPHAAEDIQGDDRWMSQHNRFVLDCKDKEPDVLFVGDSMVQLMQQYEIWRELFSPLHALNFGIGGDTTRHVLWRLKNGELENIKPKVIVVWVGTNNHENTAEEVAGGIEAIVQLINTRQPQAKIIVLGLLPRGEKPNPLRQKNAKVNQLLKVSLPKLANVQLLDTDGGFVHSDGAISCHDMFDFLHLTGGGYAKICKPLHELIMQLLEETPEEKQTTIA
pPAFAH inh: pPAFAH enzyme inhibitors, primary screen, biochemical, fluorescence polarization, human | Platelet-activating factor acetylhydrolase (Homo sapiens), Q13093 | recombinant pPAFAH, FP-rhodamine probe fluorescence polarization | inhibition, % at 3.39 µM | 1.5% of 330,000 active | AID 463082, 2010;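 active = inhibition above the mean inhibition across the screen plus 3 SD, cut at about 25% in these data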;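 note: inhibitors block binding of the rhodamine activity-based probe so polarization drops; 0% = enzyme with DMSO and 100% = wells lacking pPAFAH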
Numbers without * were called inactive. Sampled rows, rich in hits. Any-hit rate of the full collection: about 2.9%.

Results for COc1cc(/C=C2\SC(=S)N(CC(=O)O)C2=O)ccc1OS(=O)(=O)c1ccc(C)cc1 ?
PAFAH2 FP inh: 8; PAFAH1B3 FP inh: 21; Fam108B counter: 3; PME-1 inh: 5; PAFAH1B2 FP inh: 35*; pPAFAH inh: -3

What do the screens show for `CC1CCCC(NC(=O)c2nn(C)c3c2CS(=O)(=O)c2ccccc2-3)C1C` (stereo not given)?
PAFAH2 FP inh: 3; PAFAH1B3 FP inh: 3; Fam108B counter: -2; PME-1 inh: -2; PAFAH1B2 FP inh: 9; pPAFAH inh: 5

Results for O=C(CN1c2cccc3cccc(c23)S1(=O)=O)NC1CCCCC1 ?
PAFAH2 FP inh: 7; PAFAH1B3 FP inh: 0; PAFAH1B2 FP inh: 6; pPAFAH inh: 30*

Results for COc1cc(/C=N/NC(=O)CC#N)ccc1Oc1nc(Cl)ncc1F ?
PAFAH2 FP inh: -10; PAFAH1B3 FP inh: 7; Fam108B counter: -2; PME-1 inh: -9; PAFAH1B2 FP inh: 1; pPAFAH inh: -3

How did CCC(CC)C(=O)Nc1nnc(S(=O)(=O)N2CCCC2)s1 do in these assays?
PAFAH2 FP inh: 8; PAFAH1B3 FP inh: 5; Fam108B counter: -4; PME-1 inh: 3; PAFAH1B2 FP inh: 5; pPAFAH inh: 2

Results for O=[N+]([O-])c1ccc(O)c(/C=N/n2c(CO)nc3ccccc32)c1 ?
PAFAH2 FP inh: 5; PAFAH1B3 FP inh: 10; Fam108B counter: 4; PME-1 inh: 2; PAFAH1B2 FP inh: 9; pPAFAH inh: 1

How did COc1ccc(C(=O)CC(=O)Nc2ccc([N+](=O)[O-])cc2)cc1 do in these assays?
PAFAH2 FP inh: 7; PAFAH1B3 FP inh: -34; Fam108B counter: -6; PME-1 inh: -34; PAFAH1B2 FP inh: -9; pPAFAH inh: 27*

What do the screens show for `Cc1nnsc1S(=O)(=O)c1ccccc1`?
PAFAH2 FP inh: 2; PAFAH1B3 FP inh: -1; Fam108B counter: -4; PME-1 inh: -1; PAFAH1B2 FP inh: 9; pPAFAH inh: -4

What do the screens show for `NNC(=O)C1C(O)CCC2CN3CCc4c([nH]c5ccccc45)C3CC21` (stereo not given)?
PAFAH2 FP inh: -2; PAFAH1B3 FP inh: 7; PAFAH1B2 FP inh: 6

Results for O=C1CC[C@@H](OCc2ccccc2)CCN1CC[C@H](Sc1ccccc1)c1ccccc1 ?
PAFAH2 FP inh: 33*; PAFAH1B3 FP inh: -2; Fam108B counter: 2; PME-1 inh: 5; PAFAH1B2 FP inh: 5; pPAFAH inh: 32*

How did CSCC[C@H](NC(=O)c1ccco1)c1nnc2ccccn12 do in these assays?
PAFAH2 FP inh: 4; PAFAH1B3 FP inh: 9; Fam108B counter: 2; PME-1 inh: -5; PAFAH1B2 FP inh: 0; pPAFAH inh: 5

How did COc1cc(CNCCO)cc(Cl)c1OCc1ccc(Cl)cc1Cl do in these assays?
PAFAH2 FP inh: 7; PAFAH1B3 FP inh: 13; Fam108B counter: -5; PME-1 inh: 5; PAFAH1B2 FP inh: 8; pPAFAH inh: 28*

Results for CC(C)NCC(O)COCCOc1ccc(Cl)cc1 (stereo not given) ?
PAFAH2 FP inh: 1; PAFAH1B3 FP inh: 6; Fam108B counter: 1; PME-1 inh: 2; PAFAH1B2 FP inh: 9; pPAFAH inh: 1

What do the screens show for `Cc1ccc(C)c(OCC(=O)N(C)CC(=O)Nc2ccc(Cl)c(C(F)(F)F)c2)c1`?
PAFAH2 FP inh: -15; PAFAH1B3 FP inh: -7; PME-1 inh: -7; PAFAH1B2 FP inh: 5; pPAFAH inh: 0

What do the screens show for `CCC1COCCS(=O)(=O)N1Cc1ccccc1F` (stereo not given)?
PAFAH2 FP inh: -6; PAFAH1B3 FP inh: 2; Fam108B counter: -1; PME-1 inh: -4; PAFAH1B2 FP inh: -1; pPAFAH inh: -3

What do the screens show for `O=C1c2ccccc2-c2onc3c(N4CCN(CCO)CC4)cc(N4CCN(C(=O)c5ccco5)CC4)c1c23`?
PAFAH2 FP inh: -109; PAFAH1B3 FP inh: -78; Fam108B counter: 9; PME-1 inh: 16; PAFAH1B2 FP inh: -58; pPAFAH inh: 29*

What do the screens show for `O=C1NC(=Nc2ccccc2Cl)S/C1=C\c1cccc([N+](=O)[O-])c1O`?
PAFAH2 FP inh: 50*; PAFAH1B3 FP inh: 22; Fam108B counter: 12; PME-1 inh: 6; PAFAH1B2 FP inh: 14; pPAFAH inh: 34*

How did Cc1ccc(/C=C/c2nc3ccccc3c(=O)[nH]2)cc1 do in these assays?
PAFAH2 FP inh: 0; PAFAH1B3 FP inh: 0; Fam108B counter: -1; PME-1 inh: -1; PAFAH1B2 FP inh: 6; pPAFAH inh: 0

What do the screens show for `NNC(=O)c1nn(-c2ccc(Cl)cc2)cc1O`?
PAFAH2 FP inh: -10; PAFAH1B3 FP inh: 8; Fam108B counter: 3; PME-1 inh: -42; PAFAH1B2 FP inh: 2; pPAFAH inh: 34*

What do the screens show for `Cc1cccc(NC(=O)CSCC(=O)N2CCN(Cc3ccc4c(c3)OCO4)CC2)c1`?
PAFAH2 FP inh: 4; PAFAH1B3 FP inh: -1; Fam108B counter: 1; PME-1 inh: 2; PAFAH1B2 FP inh: -3; pPAFAH inh: 2

Results for COc1ccc(NC(=O)Nc2cccc3c2O[C@H](CN(C)S(=O)(=O)c2ccccc2)[C@@H](C)CN([C@H](C)CO)C3=O)cc1 ?
PAFAH2 FP inh: 12; PAFAH1B3 FP inh: -1; PAFAH1B2 FP inh: 4; pPAFAH inh: -1

How did N#Cc1c(NC(=O)Cn2c(=O)oc3ccccc32)oc(-c2ccccc2)c1-c1ccccc1 do in these assays?
PAFAH2 FP inh: 15; PAFAH1B3 FP inh: -8; Fam108B counter: -8; PME-1 inh: -1; PAFAH1B2 FP inh: 40*; pPAFAH inh: 22

What do the screens show for `O=C(C[C@@H]1C/C=C/CC[C@@H](Cc2ccc(F)cc2)C(=O)O[C@@H](c2ccccc2)CNC1=O)NCCO`?
PAFAH2 FP inh: 1; PAFAH1B3 FP inh: -5; PAFAH1B2 FP inh: 18; pPAFAH inh: 7

What do the screens show for `O=C(COC(=O)/C=C/c1ccc(OC(F)F)cc1)Nc1ccc(N2CCOCC2)cc1`?
PAFAH2 FP inh: 2; PAFAH1B3 FP inh: 4; Fam108B counter: 4; PME-1 inh: 1; PAFAH1B2 FP inh: 3; pPAFAH inh: 8

What do the screens show for `Cc1ccc(N(C(=O)Cn2nnc3ccccc32)C(C(=O)NCc2ccccc2)c2ccccn2)cc1` (stereo not given)?
PAFAH2 FP inh: 2; PAFAH1B3 FP inh: -4; Fam108B counter: 7; PME-1 inh: -5; PAFAH1B2 FP inh: 26*; pPAFAH inh: -1

Results for CN(C)/C=C1\C(=O)ON=C1c1ccccc1 ?
PAFAH2 FP inh: -4; PAFAH1B3 FP inh: -7; Fam108B counter: 1; PME-1 inh: -2; PAFAH1B2 FP inh: 3; pPAFAH inh: -1
